Compound activity from PubChem BioAssay.
Vif inh = HIV Vif inhibition; inhibition, % at 7.49 µM; hit rate 0.35% among 340,000; HEK293T cells, Vif self-association by quenched fluorescence, imaging, 24 h; in the data active = inhibition above about 50%, passing the limit was not always enough; inconclusive = no clear call, values can overlap the other calls; inactive = below about 31%
N-glyco inh = blocks N-linked glycosylation in D54 reporter cells | D54 ERlucT glycosylation luciferase reporter, 24 h; percent of 100 nM tunicamycin response | reporter increase, % at 12.5 µM | hit rate 0.23% among 360,000 | AID 588692;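 active = mean luciferase reporter signal, scaled so untreated is 0 and the glycosylation-blocking control 100, at or above a set limit in every replicate; inconclusive = mean reaches the limit but not every replicate does; inactive = mean below the limit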;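 note: luciferase carries N-glycosylation sites so blocking glycosylation raises the light; 0% = median of neutral control wells and 100% = median of 100 nM tunicamycin wells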
PfHsp90 yeast 2 = growth inhibition of yeast expressing Plasmodium Hsp90; S. cerevisiae expressing PfHsp90, BacTiter-Glo ATP, 48 h; yeast lacking PDR1 and PDR3 efflux regulators; inhibition, % at 9.4 µM; hit rate 0.32% among 310,000; AID 504621;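 active = every replicate shows inhibition above about 80%, whatever the replicate mean, limit read from the data; inconclusive = mean inhibition reaches the set limit but some replicate falls short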;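 note: 0% = DMSO neutral controls and 100% = 20 µM radicicol positive controls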
Wnt act = activators of Wnt/beta-catenin signaling | Wnt/beta-catenin reporter cell assay, activator, plate reader | activation, % at 9.35 µM | hit rate 1.2% among 300,000; in the data active = activation above about 30%, passing the limit was not always enough; inconclusive = no clear call, values can overlap the other calls;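 note: 0% = neutral control wells and 100% = positive control wells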
MITF TRPM1 HTS = activators of MITF-driven TRPM1 promoter activity in SK-MEL-5 cells; hit rate 0.75% among 300,000; AID 588334; activation, % at 12.5 µM; SK-MEL-5 TRPM1-promoter luciferase, 24 h; % of positive control, neutral wells = 0;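 active = mean activation of at least 80% with every replicate also reaching 80%; inconclusive = mean reaches 80% but some replicate falls short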;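 note: 0% = neutral control wells and 100% = parthenolide positive control wells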
esBAF inh = inhibitors of esBAF chromatin remodeling in mouse ES cells; hit rate 2% among 350,000; Bmi1-luciferase knock-in reporter, 24 h; 100% = twice the neutral-well signal; reporter increase, % at 12.5 µM; AID 602393; in the data active = activation above about 40%; inconclusive = no clear call, values can overlap the other calls;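 note: 0% = median of the plate's neutral control wells and 100% = double that signal; a rise in the Bmi1 reporter signal indicates esBAF inhibition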
Ring1 derepress = confirmation of esBAF inhibitors: Ring1 de-repression in mouse ESCs | shares compounds with esBAF inh | mouse ESC E14, Ring1 mRNA RT-qPCR fold change | fold change at 33 µM | 550 tested, under 10 active | AID 743176;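 active = Ring1 gene expression raised more than 2-fold over untreated cells in both replicates at either tested dose; inconclusive = only one replicate above 2-fold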;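 note: Ring1 transcript normalised to actin housekeeping signal by TaqMan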
Fgf4 repress = esBAF inhibition confirmed by Fgf4 repression; shares compounds with esBAF inh; mouse ESC E14, Fgf4 mRNA qPCR fold change; hits give low values; Fgf4 expression fold change at 33 µM; hit rate 4% among 550; AID 743177;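 active = Fgf4 expression under 0.8 fold of control in both repeat measurements at one or both tested doses; inconclusive = under 0.8 fold in just a single repeat measurement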;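 note: Fgf4 transcript normalised to actin in duplex TaqMan qPCR; cells exposed to compound for 24 h before lysis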
Bmi1 derepress = confirmation of esBAF inhibitors: Bmi1 de-repression in mouse ESCs; fold change at 33 µM; shares compounds with esBAF inh; mouse ESE14 ES cells, Bmi1 mRNA qPCR fold; hits give high values; 550 tested, under 10 active;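 active = Bmi1 expression fold change above 6 at either tested concentration, seen in replicate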;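 note: higher fold means more Bmi1 de-repression and stronger esBAF inhibition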
A549 cytotox = cytotoxicity in A549 cells; shares compounds with esBAF inh; plate reader; cell viability change % (negative = cytotoxic), % at 25 µM, hits read low; 550 tested, under 10 active; AID 743188; call rule not given here
HepG2 cytotox SP = HepG2 cell cytotoxicity at single point | shares compounds with esBAF inh | plate reader; hits give low values | activity change, negative = inhibition, % at 25 µM | hit rate 4% among 550 | AID 743189; in the data active = activity change below about -50%
HEK293 cytotox SP = cytotoxicity in HEK293 cells. plate reader. hit rate 3% among 550. activity change, negative = inhibition, % at 25 µM, hits read low. shares compounds with esBAF inh. AID 743190; in the data active = activity change below about -38%, passing the limit was not always enough
Active calls of the source: *. Hits are enriched below; roughly 3% of the tested compounds scored in any of these assays.

Screening Cc1ccc(C(=O)Nc2ccc(Br)c(C(F)(F)F)c2)cc1 returned Vif inh -20.9, N-glyco inh -10.2, MITF TRPM1 HTS 84.0*, esBAF inh 73.6*, Ring1 derepress 1.14, Fgf4 repress 0.926, Bmi1 derepress 2.8, A549 cytotox -4.8, HepG2 cytotox SP 6.9 and HEK293 cytotox SP -55.6*.
`CC(C)(C)C(=O)N1CCN(c2nc3ccc(Br)cc3s2)CC1` gave Vif inh -0.8, N-glyco inh -2.0, PfHsp90 yeast 2 10.8, Wnt act 2.5, MITF TRPM1 HTS 44.9, esBAF inh 92.6*, Ring1 derepress 1.06, Fgf4 repress 0.996, Bmi1 derepress 1.7, A549 cytotox -3.2, HepG2 cytotox SP 9.9 and HEK293 cytotox SP -26.7.
`CC(=O)Nc1ccc2nc(SCC(=O)Nc3ccc(N4CCOCC4)c(Cl)c3)sc2c1` gave Vif inh -14.9, N-glyco inh -1.9, PfHsp90 yeast 2 16.6, Wnt act inconclusive, esBAF inh 47.9*, Ring1 derepress 0.766, Fgf4 repress 0.857, Bmi1 derepress 1.42, A549 cytotox -6.4, HepG2 cytotox SP -9.9 and HEK293 cytotox SP -6.2.
Screening O=C(COc1cc(F)ccc1[N+](=O)[O-])N1N=C(c2cccs2)CC1c1ccco1 (stereo unspecified) returned Vif inh -2.9, N-glyco inh -1.6, PfHsp90 yeast 2 -5.1, Wnt act 5.1, MITF TRPM1 HTS 22.5 and esBAF inh 19.4.
For CC(C)CC#Cc1ccc2c(c1)O[C@H](CN(C)S(=O)(=O)c1cccc(F)c1)[C@H](C)CN([C@@H](C)CO)S2(=O)=O the results were esBAF inh -8.8.
O=C(c1ccccc1)c1cc(F)c(N2CCOCC2)cc1Cl was read as Vif inh 4.7, N-glyco inh -1.4, PfHsp90 yeast 2 -2.6, MITF TRPM1 HTS 7.7 and esBAF inh 19.8.
CCCNC(=O)C12CCC(C)(C(=O)O1)C2(C)C (stereo unspecified) was read as Vif inh 0.4, N-glyco inh -0.5 and Wnt act -0.9.
Screening Oc1ccc(-c2nccc(-c3ccccn3)n2)cc1 returned Vif inh -7.1, N-glyco inh 1.8, PfHsp90 yeast 2 -2.0, Wnt act 24.1, MITF TRPM1 HTS 100.9*, esBAF inh 59.6*, Ring1 derepress 1.29, Fgf4 repress 1.03, Bmi1 derepress 1.4, A549 cytotox 2.2, HepG2 cytotox SP 8.8 and HEK293 cytotox SP 10.9.
COC(=O)c1sc(Nc2ccccc2)nc1C was read as Vif inh -4.9, N-glyco inh -1.5, PfHsp90 yeast 2 13.6, Wnt act -1.1, MITF TRPM1 HTS 78.9, esBAF inh 65.5*, Ring1 derepress 1.04, Fgf4 repress 1.32, Bmi1 derepress 1.2, A549 cytotox 5.9, HepG2 cytotox SP -22.8 and HEK293 cytotox SP -0.9.
For CCOC(=O)c1ccc(NC(=O)CSc2nncn2-c2cccnc2)cc1 the results were Vif inh 11.5, N-glyco inh 0.5, PfHsp90 yeast 2 0.0, Wnt act 1.0, MITF TRPM1 HTS -5.3 and esBAF inh -7.3.
`CNC(=O)c1ccc(-c2cc3onc(-c4ccccc4)c3c(=O)n2C)cc1` gave Vif inh -8.1, N-glyco inh 2.8, Wnt act 42.5*, MITF TRPM1 HTS 95.7*, esBAF inh 81.2*, Ring1 derepress 0.924, Fgf4 repress 0.882, Bmi1 derepress 1.48, A549 cytotox -10.1, HepG2 cytotox SP 14.9 and HEK293 cytotox SP -1.8.
C[C@H]1CN([C@@H](C)CO)C(=O)Cc2cc(NC(=O)CCN3CCOCC3)ccc2O[C@H]1CN(C)Cc1ccc(C(=O)O)cc1 was read as esBAF inh -6.1.
Screening C=CCNc1nc(-c2ccc(O)c(C(N)=O)c2)cs1 returned Vif inh 2.8, N-glyco inh 3.9, PfHsp90 yeast 2 -21.7, Wnt act -2.8, MITF TRPM1 HTS 55.2, esBAF inh 59.0*, Ring1 derepress 1.19, Fgf4 repress 1.04, Bmi1 derepress 1.33, A549 cytotox -7.4, HepG2 cytotox SP -36.0 and HEK293 cytotox SP -5.9.
`O=C(Nc1nc2ccccc2[nH]1)C1CCCC1` gave Vif inh -9.0, N-glyco inh -0.2, PfHsp90 yeast 2 -11.0, Wnt act 14.6, MITF TRPM1 HTS 57.7 and esBAF inh 38.5.
O=C(Nc1ccc(N2CCN(C(=O)c3ccccc3)CC2)cc1)c1cccnc1 was read as Vif inh 6.0, N-glyco inh -4.7, PfHsp90 yeast 2 -1.0, Wnt act -1.6, MITF TRPM1 HTS 2.5 and esBAF inh -1.8.
Cc1ccc(C)c(N2CCN(C(=O)CCc3nc(-c4ccccc4C(F)(F)F)no3)CC2)c1 was read as Vif inh -12.0, N-glyco inh 0.0, PfHsp90 yeast 2 9.4, Wnt act 34.1*, MITF TRPM1 HTS 72.3, esBAF inh 72.7*, Ring1 derepress 1.31, Fgf4 repress 0.963, Bmi1 derepress 1.6, A549 cytotox -4.7, HepG2 cytotox SP -20.6 and HEK293 cytotox SP -10.0.
For COc1ccc(C(=O)N2CCc3ccccc32)cc1 the results were Vif inh -1.0, N-glyco inh 1.6, Wnt act 6.2, esBAF inh 68.3*, Ring1 derepress 0.968, Fgf4 repress 0.882, Bmi1 derepress 1.51, A549 cytotox -4.2, HepG2 cytotox SP -8.5 and HEK293 cytotox SP -5.9.
Screening CCn1c(C)cc(C(=O)CN2C(=O)c3ccccc3S2(=O)=O)c1C returned Vif inh -5.1, N-glyco inh -23.2, PfHsp90 yeast 2 0.2, Wnt act 0.7, MITF TRPM1 HTS -68.1 and esBAF inh -76.9.
For Cc1ccccc1OCC(=O)N1CCN(C(=O)COc2ccccc2C)CC1 the results were Vif inh -6.5, N-glyco inh 0.3, PfHsp90 yeast 2 -6.2, Wnt act -2.3, MITF TRPM1 HTS 7.1 and esBAF inh -3.1.
